This is part of a sample that, as a whole, favours compounds with a hit. Of some 79,000 tested, about 15% had one in any assay. Values without a mark were called inactive. Activity calls are given as the source filed them. No stated cut-off is given here; in the data, active means growth inhibition above about 70%; inactive means the rest.
Assay: NCI Yeast Anticancer Drug Screen. Data for the bub3 strain (AID 167)
Conditions: S. cerevisiae bub3 mutant strain, at 50.0 µM, hits give high values
Outline: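 Readout: yeast growth inhibition, expressed relative to vehicle-only wells. The test organism is a mutant strain from a panel with lesions in DNA repair or checkpoint genes.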

Row | SMILES | growth inhibition [%]
1 | Cc1ccc(N2CCN(c3ccc(C)cc3)C2=C2N(c3ccc(C)cc3)CCN2c2ccc(C)cc2)cc1 | 37.1
2 | c1ccc2c(CCNC3=NCCO3)cccc2c1 | -1.6
3 | COC1(OC)CC2C(=O)N(Cc3ccccc3)C1C=C2S(=O)(=O)c1ccccc1 (configuration not stated) | 1.55

Assay: NCI Yeast Anticancer Drug Screen. Data for the mlh1 rad18 strain (AID 175)
Conditions: S. cerevisiae mlh1 rad18 strain growth inhibition; at 50.0 µM; hits give high values
Outline: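 Test agents were incubated with a yeast strain of defined genotype (DNA damage repair defect). Inhibition of growth was derived by comparison with vehicle-exposed cultures.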

Row | SMILES | growth inhibition
4 | COc1cc2c(cc1O)C(=O)CCCC2 | 1.2%
5 | CC(O)C1CCCCC1O (configuration not stated) | -11.3%
6 | CC(=O)OCC1OC(n2cccnc2=O)C(OC(C)=O)C1OC(C)=O (configuration not stated) | 0.9%
7 | CCCCOC(=O)c1c2nc3c(C(=O)OCCCC)ccc(C)c3oc-2c(C)c(=O)c1NC(C)=O | 5.2%
8 | O=C(Nc1cccc([N+](=O)[O-])c1)OCC#CCOC(=O)Nc1cccc([N+](=O)[O-])c1 | 16.1%
9 | Nc1cccc2ccc(Cl)nc12 | -5%
10 | O=P(O)(O)OC1C(OP(=O)(O)O)C(OP(=O)(O)O)C(OP(=O)(O)O)C(OP(=O)(O)O)C1OP(=O)(O)O.[Cu+2] (configuration not stated) | -19.4%
11 | CC(C)SSC(=O)N1CCCC1C(=O)O (configuration not stated) | -1.7%
12 | O=[N+]([O-])c1ccc(/C=N\NC(=S)Nc2ccc3cn[nH]c3c2)cc1 | -9.65%
13 | COC(=O)CCCCCNC(=O)NCCCCCC(=O)OC | 19.1%
14 | COc1cc2c(cc1Cc1cc(OC)c(OC)c(OC)c1)OCO2 | 24.4%
15 | N#CCCNC(CC(=O)O)C(=O)O (configuration not stated) | -4.85%
16 | Cc1ccc2nc3c(C)cc(=O)cc-3sc2c1 | 43.6%
17 | Oc1ccc(O)c(-c2ccccc2)c1 | 44%
18 | CCN(CC)CCOC(=O)c1noc2cc([N+](=O)[O-])ccc12 | 9.85%
19 | Nc1cccc(N2N=C(C(=O)O)CC2=O)c1 | -15.6%
20 | Cc1ccccc1NC(=O)CC(=O)N1N=C(N(CCC#N)c2ccccc2Cl)CC1c1ccccc1 (configuration not stated) | -8.3%
21 | NC(=O)N/N=C/c1ccccc1O | 6.75%
22 | CCCCCC(=O)Oc1ccccc1OC | -7.9%
23 | C=C(C)COc1ccc(Nc2ccccc2)cc1 | 34%

Row | SMILES | growth inhibition
24 | NCCCCCC(=O)O | -8.4%
25 | Cc1cc(Br)ccc1NC1=CC(=O)C(=O)c2ccccc21 | 32.1%
26 | Cc1cc2c(=O)cc(-c3ccncc3)oc2c(C(=O)O)c1C | -5.5%
27 | CC1(C)CC(C2=NCCO2)CC(C)(C)N1 | -31.1%
28 | C=CCOc1cc2c(cc1C(C)c1ccc(OCC)c(C)c1)OCO2 (configuration not stated) | -1.6%
29 | COc1cccc(Oc2ccc(C)cc2)c1 | -21.9%
30 | CCOC(=O)c1nnn(Cc2ccccc2)c1N | -9.35%
31 | NC(=O)/C(=C(/O)C(=O)O)c1ccnc2ccccc12 | -2.15%
32 | C[Si](C)(C)c1ccc(-c2ccccc2)cc1 | -18.4%
33 | COC(=O)/C(=C\c1ccc(N(CCC#N)CCC#N)cc1)NC(=O)c1cc([N+](=O)[O-])ccc1Cl | -3.4%
34 | CC1C[C@]2(C)C(=NCCN)Nc3ccccc3[C@@H]2N(C)c2ccccc21 (some centres not stated) | 13.3%
35 | COC(=O)c1cc(=O)[nH]c(=O)[nH]1 | -15.9%
36 | CC(=O)c1cccc(NC(=O)Oc2ccc(C(=O)OCc3ccccc3)cc2)c1 | 92.9% (active)
37 | NC(=O)C(Cc1ccccc1)NC(=O)C1CCCN1 (configuration not stated) | 24.6%
38 | COc1ccccc1NC(N)=S | -26.9%
39 | CN(C(=O)/C=C/c1ccccc1)c1ccccc1 | 32.4%
40 | Cc1ccc(N2CCN(c3ccc(C)cc3)C2=C2N(c3ccc(C)cc3)CCN2c2ccc(C)cc2)cc1 | 19.6%
41 | c1ccc2c(CCNC3=NCCO3)cccc2c1 | 1.45%
42 | COC1(OC)CC2C(=O)N(Cc3ccccc3)C1C=C2S(=O)(=O)c1ccccc1 (configuration not stated) | 8.25%

— PubChem BioAssay (NCI)
